Reference: PubChem BioAssay AID1851 (National Center for Advancing Translational Sciences (NCATS), 2009)
“And” between values parts separate entries of the source, which are not always exact repeats. Equal values may be shown once. About 5,700 (36%) of roughly 16,000 compounds were called active. Another 24% or so got no clear call; they are omitted. The list shows a part of the results. Unmarked numbers belong to inactive results. Calls follow the shape of the dose curve; as a rule, active = well fitted curve in the direction sought with a large enough effect; inconclusive = small, poorly fitted or top-dose-only effect, or effect the other way; inactive = no such curve, though single readings can be large or run the other way. Square brackets hold non-standard residues; d marks the D form. Peptide text beside a SMILES is read from it.

What follows are compounds tested against Cytochrome P450 1A2 (Homo sapiens) (UniProt P05177) (assay: Cytochrome panel assay with activity outcomes). Conditions: recombinant CYP, pro-luciferin dealkylation, luminescence, p450-cyp1a2; series mostly up to 57.1 µM.
% is scaled to controls: 0 for no effect and ±100 for the full control effect.

Chain of Cytochrome P450 1A2 (Homo sapiens) (P05177 whole entry, looked up): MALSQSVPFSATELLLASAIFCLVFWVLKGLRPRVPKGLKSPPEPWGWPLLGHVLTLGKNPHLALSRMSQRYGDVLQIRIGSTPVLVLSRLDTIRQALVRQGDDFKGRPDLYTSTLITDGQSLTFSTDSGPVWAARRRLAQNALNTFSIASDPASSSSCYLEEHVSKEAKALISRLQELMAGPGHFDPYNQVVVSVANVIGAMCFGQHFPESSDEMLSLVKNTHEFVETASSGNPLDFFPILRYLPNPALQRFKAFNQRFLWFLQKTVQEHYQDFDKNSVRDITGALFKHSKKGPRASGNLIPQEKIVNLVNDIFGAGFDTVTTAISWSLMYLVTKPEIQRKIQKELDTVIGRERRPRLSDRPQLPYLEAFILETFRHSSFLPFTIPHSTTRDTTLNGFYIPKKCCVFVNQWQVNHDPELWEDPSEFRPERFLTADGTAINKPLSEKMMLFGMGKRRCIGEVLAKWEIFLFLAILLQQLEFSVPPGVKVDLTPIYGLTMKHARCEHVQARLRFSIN

SMILES | AC50 | activity, negative = inhibition
Cc1cccc(N(CC(=O)NC2CCCC2)C(=O)c2cc3cc4cccc(C)c4nc3s2)c1C | inactive | –
Cc1cc(C)c(NC(=O)CS(=O)CC(=O)NCCCc2ccccc2)c(C)c1 (stereo unspecified) | inactive | –
CS(=O)(=O)c1nc2ccccc2n1Cc1ccccc1 | 11.2 µM (active) | –
Cc1[nH]nc(-c2ccc(OCc3cnn(-c4ccccc4)c3)cc2O)c1Oc1ccccc1F | 22.4 µM (active) | –
CC[C@H]1C(=O)OC[C@H]1Cc1cncn1C | inactive | –
CSc1ccc2nnc(-c3cccc(F)c3)n2n1 | 3.16 µM (active) | –
Cc1nc2ncnn2c(C)c1CCC(=O)NCCC1=CCCCC1 | inactive | –
COc1ccc(CNc2ncncc2-c2cccnc2)c(OC)c1 | 3.16 µM (active) | –
COCc1nnc(NC(=O)CSc2ccc(C)cc2)s1 | 12.6 µM (active) | –
O=C(Cn1nnc2ccccc21)N1CCCCC1 | inactive | –
COc1cc2c(cc1NC(=O)Nc1ccccc1)oc1ccccc12 | 2 µM (active) | –
COc1ccccc1CNc1nc(-c2c(C)noc2C)nc2ccccc12 | 0.631 µM (active) | –
O=C(NC1CCCCCC1)c1cccs1 | 5.01 µM (active) | –
O=C(O)C1=CCCNC1 | inactive | –
CC(=O)N1CCC2(CC1)CN(c1ccccc1)C2 | inactive | –
Cc1noc(NS(=O)(=O)c2ccc(NC(=O)CC34CC5CC(CC(Br)(C5)C3)C4)cc2)c1C | inactive | –
CC(C)CC(=O)Nc1sc2c(c1C#N)CC(C)(C)NC2(C)C | inactive | –
CCOC(=O)N1CCN(C(=O)CNCc2cccs2)CC1 | inactive | –
O=C(N/N=C/c1cc([N+](=O)[O-])ccc1N1CCNCC1)c1ccc([N+](=O)[O-])cc1 | inactive | –
C/C(=N\NC(=O)c1ccc(Cl)cc1)c1ccc(Br)s1 | 1.26 µM (active) | –
Cc1cc(C)c(-c2cc([C@H](C)O/N=C3/[C@H]4OC4[C@@H](O)[C@H]4[C@H]3CCn3c(=O)n(-c5ccccc5)c(=O)n34)on2)c(C)c1 (stereo partly specified) | – | -8.09% [at 11.4 µM]
NNCCc1ccccc1 | 3.16 µM (active) and 1 µM (active) | –
Nc1ccc2[nH]cc(CCC(=O)O)c2c1 | – | -8.18% [at 11.4 µM]

SMILES | AC50 | activity, negative = inhibition
Fc1ccc2nc3[nH]c4ccccc4c3nc2c1 | 1 µM (active) | –
N[C@H](CO)C(=O)NCC(=O)O (H-[dS]-Gly-OH) | – | 3.56% [at 2.29 µM]
O=C(Nc1cccc2cccnc12)[C@@H]1[C@@H](C(=O)O)[C@H]2CC[C@@H]1O2 | – | -11% [at 11.4 µM]
c1cncc(CNc2ccnc(-c3ccc4c(c3)OCO4)n2)c1 | 0.126 µM (active) | –
Cc1cccc(OCCSCc2nc3ccccc3[nH]2)c1 | 2.24 µM (active) | –
Cc1nc2cnc(N3CCOCC3)nc2n(Cc2cccs2)c1=O | 2 µM (active) | –
NC(=O)C1(NC(=O)[C@@H]2CC3(CC(c4cccc(NC(=O)c5cc([N+](=O)[O-])cc([N+](=O)[O-])c5)c4)=NO3)CN2C(=O)c2ccccc2)CC1 (stereo partly specified) | inactive | –
O=C(NCc1ccccc1Cl)c1ccc2c(=O)n(CCCN3CCCC3=O)c(=S)[nH]c2c1 | inactive | –
O=C(O)CC[C@@H](NC(=O)c1ccccc1C(=O)O)C(=O)O | inactive | –
Nc1nc(-c2ccccc2)cc(-c2ccccc2O)n1 | 0.631 µM (active) | –
COc1cc2cc3c4cc(OC)c(OC)cc4cc[n+]3c(C)c2cc1OC | – | -21.4% [at 25.6 µM]
COc1ccc(S(=O)(=O)N(CC(=O)NCC2CCCO2)c2ccc(F)cc2)cc1OC (stereo unspecified) | inactive | –
Cc1ccc(-n2c(C)cc(C(=S)N3CCOCC3)c2C)cc1C | inactive | –
O=C(Cc1ccccc1)N/N=C/c1ccccc1OCc1ccc(Cl)cc1 | 2.24 µM (active) | –
Nc1nc(SCc2ccccc2Cl)cc(C(=O)O)n1 | – | 6.21% [at 2.29 µM]
CCCn1cnc2c(SCc3ccc(Cl)cc3)nc(N)nc21 | 1.26 µM (active) | –
COC(=O)CSc1nnc(-c2ccccc2OC)n1-c1ccc(C)cc1 | inactive | –
CCNCc1cc(OCC)c(OCC(=O)NCCc2ccccc2)cc1Cl | 1.78 µM (active) | –
O=C(O)CC[C@]1(C(=O)O)CCC(=O)c2ccccc21 | – | -9.13% [at 11.4 µM]
N#Cc1ccc(CN2CCC3(CC2)CCN(C(=O)c2ccncc2)CC3)cc1 | inactive | –
O=C(O)CCc1c2ccc(=O)c(O)c-2oc2c(O)c(O)ccc12 | – | -3.96% [at 2.29 µM]
COc1ccc(-c2cc(-c3c(O)c(OC)c4occc4c3OC)[nH]n2)cc1OC | 6.31 µM (active) | –
O=C(Nc1ccccc1)c1cc(-c2ccccc2Cl)no1 | 0.794 µM (active) | –
